Compound activity: PubChem BioAssay, The Scripps Research Institute Molecular Screening Center
In the library only some 4.8% were active in any assay of this set; here they are far more common.
hgDAF12 agonist: hgDAF-12 agonism, primary luciferase screen; HEK293 GAL4-hgDAF12 UAS-luciferase reporter, agonist luminescence; normalized to butyrate control; activation, % at 6.8 µM; 370,000 tested, 1.8% active; AID 687014;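 active = activation above a cutoff set at the mean of all screened compounds plus 3 SD, cut at about 10% in these data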
DAX1 inh-1: DAX1 (NR0B1) inhibition, primary screen; HEK293T StAR-luciferase reporter, SF-1/DAX-1 repression relief; inhibition, % at 6.8 µM; 370,000 tested, 1.1% active; AID 652010;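 active = inhibition above the mean over all tested compounds plus 3 SD, cut at about 3.6% in these data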;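 note: higher inhibition means more luminescence from relief of DAX-1 repression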
SMARCA2 activ: activators of SMARCA2 function | 370,000 tested, 1% active | MG213 cells, MMTV-luciferase reporter, dexamethasone, overnight | activation, % at 9.1 µM; in the data active = activation above about 7.8%
hcDAF-12 act: activators of H. contortus DAF-12 nuclear receptor | HEK293 hcDAF-12 lit1-tk-luc reporter, luminescence; 0% DMSO, 100% Δ7-dafachronic acid | activation, % at 6.8 µM | AID 652067 | 370,000 tested, 1.4% active;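 active = activation above the mean of all tested compounds plus 3 SD, cut at about 5.5% in these data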
ssDAF12 agonist: activates DAF-12 receptor from parasite S. stercoralis; HEK293 ssDAF-12/GRIP1 lit1-tk-luc reporter, luminescence; % of 3 µM dafachronic acid response; activation, % at 6.8 µM; 370,000 tested, 1% active; AID 652126;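 active = activation above the mean over all tested compounds plus 3 SD, cut at about 0.9% in these data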
DAX1 inh-2: NR0B1 (DAX1) inhibition; AID 504766; 340,000 tested, 0.99% active; inhibition, % at 6.75 µM; HEK293 Gal4-DAX1 luciferase reporter, luminescence;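 active = inhibition above the mean over all tested compounds plus 3 SD, cut at about 4.2% in these data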;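 note: inhibition shows as a rise in luminescence from relieved DAX1 repression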
Target sequence (P51843 207-470 limits assumed): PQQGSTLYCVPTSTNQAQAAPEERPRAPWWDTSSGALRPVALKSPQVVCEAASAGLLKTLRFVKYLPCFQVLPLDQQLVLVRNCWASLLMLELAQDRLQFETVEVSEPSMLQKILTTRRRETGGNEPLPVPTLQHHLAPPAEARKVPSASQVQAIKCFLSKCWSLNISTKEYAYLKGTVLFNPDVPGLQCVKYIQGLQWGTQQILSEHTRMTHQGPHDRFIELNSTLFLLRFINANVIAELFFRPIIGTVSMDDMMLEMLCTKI
SMARCA2 conf: confirmation of SMARCA2 (BRM) function activators; MG213 cells, MMTV-luciferase with dexamethasone, luminescence, overnight; MG213 cells expressing E1A, Rb sequestered; DMSO wells 0%, reference activator 100%; activation, % at 9.1 µM; AID 652260; 3,500 tested, 30% active; shares compounds with SMARCA2 activ;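 active = activation above its plate's cutoff, the mean activation of tested wells plus 3 SD, cut at about 7.9% in these data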
VP16 Luc act: GAL4-VP16 reporter activation counter-screen; HEK293 GAL4-VP16 pG5luc reporter, luciferase luminescence; scaled: DMSO wells 0%, SAHA wells 100%; 3,500 tested, 41% active; activation, % at 9.1 µM; shares compounds with SMARCA2 activ;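 active = activation above the solvent-only control well mean plus 3 SD, averaged across control plates, cut at about 5.2% in these data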
Of the large screens only hits and unclear results are named; the others gave an inactive call (follow-up assays come after a bar, where shown).

Clc1ccc(-c2nnc3n2N=C(c2ccc(-c4ccccc4)cc2)CS3)cc1	none (no result: DAX1 inh-2)
O=C(CSc1nnc(-c2ccccc2F)o1)NC1CC1	none
COc1cccc(/C=N/c2oc(-c3ccccc3)cc2C#N)c1O	none
CCN(CCn1cccn1)C(=O)CCc1nnc(Cc2c[nH]c3ccccc23)o1	none
S=c1[nH]nc(-c2ccc3ccccc3n2)n1-c1ccccc1Cl	none
O=C(c1ccco1)N1CCC(Oc2cccnc2)CC1	none (no result: DAX1 inh-2)
CCNC(=O)COc1ccc(CC)cc1	SMARCA2 activ 8.1 | SMARCA2 conf 8.0 | VP16 Luc act inactive
O=[N+]([O-])c1ccc(/C=N/N=C/c2ccc([N+](=O)[O-])o2)o1	SMARCA2 activ 19.1 | SMARCA2 conf inactive | VP16 Luc act inactive
O=C(NC1=NCCS1)c1cccc(F)c1	none (no result: DAX1 inh-2)
COc1ccc2c3c([nH]c2c1)C1=NCC[C@]12c1ccccc1N=CN2CC3	none (no result: DAX1 inh-1, SMARCA2 activ, DAX1 inh-2)
COC(=O)[C@]12C[C@H](CC(=O)NCCc3ccccc3OC)C(=O)N(CCc3ccc(OC)c(OC)c3)C1=C[C@H](C1CCCC1)O[C@@H]2C	none (no result: DAX1 inh-2)
Cc1ccsc1/C=C1/SC(N2CC(C)OC(C)C2)=NC1=O (configuration not stated)	SMARCA2 activ 10.6 | SMARCA2 conf inactive | VP16 Luc act inactive
CCc1ccc(OC(=O)Nc2ccccc2)cc1	hgDAF12 agonist 11, SMARCA2 activ 10, hcDAF-12 act 6.2 | SMARCA2 conf 9.2 | VP16 Luc act 12
COC(=O)c1ccc(S(=O)(=O)N2CCC(NC(=O)COc3ccc(F)cc3)CC2)cc1	none (no result: DAX1 inh-2)
COCCNC(=O)C(=O)N/N=C/c1ccccc1C(F)(F)F	SMARCA2 activ 11 | SMARCA2 conf inactive | VP16 Luc act inactive
CC(=O)NCCc1ccc(C(=O)COC(=O)c2cccs2)cc1	SMARCA2 activ 8.6 | SMARCA2 conf 9.8 | VP16 Luc act inactive
COC(=O)c1cc(N=Nc2c(C)[nH]c3ccccc23)cc(C(=O)OC)c1	none
Cc1cccc(N2CCN(C(=O)c3nn(C)c4c3CS(=O)(=O)c3ccccc3-4)CC2)c1C	SMARCA2 activ 10 | SMARCA2 conf inactive | VP16 Luc act inactive
c1ccc2[nH]c(COCc3nc4ccccc4[nH]3)nc2c1	none (no result: DAX1 inh-1, SMARCA2 activ, DAX1 inh-2)
COc1ccc2c(c1)[nH]c1c(=O)n(Cc3ccncc3)cnc12	SMARCA2 activ 8.6 | SMARCA2 conf inactive | VP16 Luc act inactive
COc1ccc(C2=Nn3c(nnc3-c3cccnc3)SC2)cc1	SMARCA2 activ 9.7 | SMARCA2 conf inactive | VP16 Luc act inactive
C=CCN1C(C(=O)OC)CN(Cc2cn(CCC3OCCO3)nn2)CCS1(=O)=O (configuration not stated)	none (no result: DAX1 inh-2)
C=CCc1cc(/C=N/n2cnnc2)cc(OCC)c1O	none
CCOc1cc(OCC)cc(C(=O)N2CCC[C@@H]2C(=O)N2CCC[C@H]2C(=O)NCc2ccccc2)c1	none (no result: DAX1 inh-2)
CCOc1ccccc1Nc1cc2n(c(=O)n1)CCc1cc(OC)c(OC)cc1-2	SMARCA2 activ 12 | SMARCA2 conf 8.8 | VP16 Luc act 7.8
C/C(=N\Nc1ccc([N+](=O)[O-])cc1)c1ccc(N)cc1	none
COc1ccc(-c2nnc(SCc3csc(N)n3)n2C)cc1	none
CCC(=O)Nc1ccc(Br)cn1	none
Cc1cc(=O)oc(C)c1C(=O)NNC(=O)C1(C)CC1Br (configuration not stated)	SMARCA2 activ 8.9 | SMARCA2 conf inactive | VP16 Luc act inactive
CN1[C@H](Cc2ccccc2)COc2cccc(F)c2S1(=O)=O	none (no result: DAX1 inh-2)
COc1ccc2nc(Nc3nc(C)c(C(C)=O)s3)sc2c1	hgDAF12 agonist 13, SMARCA2 activ 9.7 | SMARCA2 conf inactive | VP16 Luc act 14
